Most compounds without a hit are left out; they make up all but 14% or so of the library.
Pf growth 96h – P. falciparum growth inhibition at 96 hour, primary screen for plastid delayed-death inhibitors. P. falciparum luciferase reporter growth, 96 h. Potency, µM (doses to about 28.7 µM), without a hit: at the top dose activity change, negative = inhibition, most hits filed as inhibitors. 6.9% of 320,000 active. AID 504834; also: potency is read from the fitted curve at half-maximal effect
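Parasite growth measured via integrated firefly luciferase reporter in P. falciparum. Infected erythrocytes at 2% hematocrit, 0.05% parasitemia final were treated 96 hours at 37 C under 5% CO2, and luminescence was read.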
HCV inhibitor – HCV inhibition; Huh7.5.1 HCVcc-Cre infection, luciferase reporter, 44 h; Potency, µM (doses to about 41.8 µM), for the others: at the highest dose activity change, negative = inhibition, actives largely listed as inhibitors; 3.4% of 340,000 active; also: potency is read from the fitted curve at half-maximal effect
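Antiviral activity was scored by luciferase reporter output from cells infected with HCVcc-Cre (~0.5 moi) in presence of compound, 44 h infection period, cells seeded 1,000/well 4 h prior.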
MARV entry inh – inhibitors of Marburg virus binding or cell entry. Marburg virus pseudotyped entry inhibition, cell reporter. Potency, µM (doses to about 37.8 µM), without a hit: at the highest dose activity change, negative = inhibition, most hits filed as inhibitors. 1.8% of 300,000 active. AID 540276; calls by dose curve; tested in HEK293 cells; also: potency is read from the fitted curve at half-maximal effect
Pf growth 48h – P. falciparum growth inhibition at 48 hours (one generation). P. falciparum luciferase growth in erythrocytes, 48 h. 5.9% of 310,000 active. AID 504832. Potency, µM (series often up to 28.7 µM), without a hit: at the highest dose activity change, negative = inhibition, most hits filed as inhibitors; also: potency is read from the fitted curve at half-maximal effect
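Firefly luciferase activity from engineered P. falciparum reports growth; inhibitors lower the luminescent signal. Cultures contained 2% hematocrit erythrocytes at 0.1% final parasitemia.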
HCMV antiviral – human cytomegalovirus inhibition; HFF cells, HCMV-luciferase reporter, 72 h; active compounds read low; activity change, negative = inhibition, % at 57.5 µM; 4.5% of 410,000 active; AID 1259415; in the data active = activity change below about -60%; inconclusive = no clear call, values can overlap the other calls; inactive = above about -39%
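Steps: HFFs plated, 16 h 37C; compounds added; HCMV-luciferase added to MOI 1 PFU/cell; 72 h 37C; OneGlo reagent, 5 min room temperature; luminescence read, normalized to controls.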
LASV entry inh – Lassa virus entry inhibition. Lassa virus pseudotype entry inhibition, cell reporter. Potency, µM (series often up to 37.9 µM), inactives show at the highest dose activity change, negative = inhibition, hits mostly inhibitors. 1.2% of 300,000 active; calls by dose curve; tested in HEK293 cells; also: potency is read from the fitted curve at half-maximal effect; nearly all actives have a fitted effect of over 50% in size
* = called active by the depositor; ? = inconclusive; · = no result given; ! = not confirmed by another sample; [ ] = dose if it differs, or a comment. Unless noted, calls follow the shape of the dose curve; as a rule, active = well fitted inhibition curve with a large enough effect; inconclusive = small, poorly fitted or top-dose-only effect, or another doubt; inactive = no such curve, though single readings can be large or run the other way. % is scaled to controls: 0 for no effect and ±100 for the full control effect.

SMILES | Pf growth 96h | HCV inhibitor | MARV entry inh | Pf growth 48h | HCMV antiviral | LASV entry inh
COc1ccc(CNC(=O)CN2CCN(S(=O)(=O)c3cc(Br)ccc3Br)CC2)cc1OC | ? | -7.0% | -3.3% | 10.4µM* | -13.7 | 0.0%
CC(=O)NNC(=O)CN1C(=O)/C(=C/c2ccccc2)SC1=S | 117.4% | 7.7% | · | -13.6% | ? | ·
CC12CCC3(CC1CCC1OC12)OCCO3 (stereo not given) | · | -3.2% | -0.3% | · | 2.1 | -5.0%[46.1 µM]
CCCCN1C(=O)CN(C2CCCCCC2)C(=O)C1c1ccc(OCC)c(OC)c1 (stereo not given) | · | · | · | · | 30.2 | -18.4%[46.1 µM]
CSc1ccc(C2c3[nH]c4ccccc4c3CCN2C(=O)CCc2ccccc2)cc1 (stereo not given) | · | · | · | · | -79.2* | 2.51µM*
CCN(CC)C(=O)[C@H]1CC(CC(=O)NCCC2=CCCCC2)C(=O)N2CCc3c([nH]c4ccc(OC)cc34)[C@]12C (stereo not given in full) | · | ? | · | · | -9.5 | ·
Cc1ccc(Sc2c(C)nn(C(=O)COc3ccccc3)c2C)cc1 | · | · | 7.2%[46.1 µM] | · | -3.0 | -28.6%[46.1 µM]
CCOCCCNC(=O)C1CCC(CNS(=O)(=O)c2ccc(NC(C)=O)cc2)CC1 (stereo not given) | · | · | · | · | 0.0 | 3.4%[46.1 µM]
CC(C)Cn1c(N)c(C(=O)COC(=O)c2c(F)cccc2F)c(=O)n(C)c1=O | 10.4% | -29.5% | · | -18.2% | -30.2 | ·
CC(=O)Nc1ccc(NC(=O)c2sc(-c3ccccc3)nc2C)cc1 | ? | ? | ? | -4.5% | -26.2 | ?
Cc1cc(-c2ccccc2)nc2cc(C(=O)Nc3ccc(Cl)c(Cl)c3)nn12 | · | · | · | · | -10.9 | 8.5%[46.1 µM]
CCOCCCNCc1ccc(OC)cc1 | 16.3% | 17.2% | 0.0% | · | 28.4 | 10.1%
Nc1c(C(=O)NC2CCCCC2)c2nc3ccccc3nc2n1/N=C/c1ccco1 | 9.28µM* | · | 0.9% | 14.6% | · | ·
Cc1ccc(NC(=O)c2cc(C)n(-c3cccc(C)c3)c2C)cc1 | -87.1% | ? | 6.51µM* | 14.9% | -5.4 | 10µM*
COc1cc(CN2CCc3nc(N4CCN(c5ncccn5)CC4)ncc3C2)cc(OC)c1OC | · | · | · | · | -62.9* | ?
Cc1[nH]c2ccccc2c1/C=N/n1cnnc1 | -3.3% | -17.4% | 4.9% | -13.1% | 25.5 | 14.8%
O=C1C(=O)c2cccnc2-c2ncccc21 | · | · | · | · | -99.1* | ·
S=C(NCCc1ccccc1)N1CCC2CC1c1cc(-c3ccc4c(c3)OCO4)ccc12 (stereo not given) | · | · | · | · | -74.5* | ·
COc1cc2c(cc1NC(=O)CSCC(=O)O)oc1ccccc12 | -21.2% | -14.5% | -11.9% | 5.9% | -0.6 | -23.1%
Cc1ccc(C(=O)Nc2cc([N+](=O)[O-])ccc2C)cc1 | ? | -6.3% | 5.3%[46.1 µM] | 34.7% | 15.1 | 10.3%
Cn1c(=O)c2c(nc(Sc3ncccn3)n2Cc2ccc(Cl)cc2)n(C)c1=O | ? | 25.1µM* | · | · | -61.0* | ·
Cc1ccc(S(=O)(=O)N2CCc3cc(C(=O)Nc4ccc(C)c(C)c4)ccc32)cc1 | · | · | -12.9%[46.1 µM] | · | -8.8 | -1.3%[46.1 µM]
COC(=O)C/C=N/N=C1/NC(=O)/C(=C/C(=O)O)S1 | 9.28µM* | 6.5% | · | ? | -24.1 | ·
O=C(C1CCC(CNS(=O)(=O)c2cccs2)CC1)N1CCN(c2ccc(Cl)cc2)CC1 (stereo not given) | 177.4% | 3.55µM* | · | -17.9% | -93.0* | ?
Nc1cccc2cc(S(=O)(=O)O)ccc12 | · | -0.1% | ? | · | 14.1 | 17.5%[46.1 µM]
Cc1ccc(C)n1-c1nnc(N2CCCC(C(=O)Nc3ccc(C(C)C)cc3)C2)s1 (stereo not given) | · | · | 5.1%[46.1 µM] | · | -32.1 | 4.5%[46.1 µM]
CCCNS(=O)(=O)c1ccc(CCC(=O)N2CCN(c3ccc(OC)cc3)CC2)cc1 | ? | ? | -17.9% | · | ? | -8.1%
Cc1ccc(OC(F)F)c(NC(=O)Nc2cccc(C(F)(F)F)c2)c1 | · | 10µM* | ? | ? | -99.0* | ?
COc1ccc(NS(=O)(=O)c2ccc(C)c(NC(=O)c3ccc(C)c(S(=O)(=O)N4CCOCC4)c3)c2)cc1 | 14.7µM* | -22.6% | ? | ? | -31.8 | -14.8%
